From PubChem BioAssay (Tox21)
Several values for one entry are separate records, joined by “and”; a condition that tells them apart may be missing. Equal entries are not always repeated. Records with an inconclusive call do not appear. Where a call stands in place of a potency, no number is given. The source holds several records for some structures; these can differ, active in one and inactive in another. Activity calls are given as the source filed them. Unless noted, the call rests on the fitted dose curve; in most records, active means well fitted curve in the direction sought with a large enough effect in the repeat runs; inconclusive means weak or mixed curves; inactive means no such curve, though single readings can be large; an effect the other way counts as inactive or inconclusive.

Tests used:
[1] = qHTS assay to identify small molecule antagonists of the retinoid acid receptor (RAR) signaling pathway - cell viability counter screen (AID 1159551); further: nearly all actives have a fitted effect of over 35% in size; further: potency means the concentration at half of the fitted maximal effect
Summary of the method: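 C3RL4 cells were seeded overnight at 37 C, then treated with compounds plus 1 uM (final) retinol for 6 h at 37 C. Viability was read as ATP by CellTiter-Glo luminescence after 30 min at room temperature.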

[2] = qHTS assay to identify small molecule agonists of the retinoic acid receptor (RAR) signaling pathway (AID 1159553); settings: C3RL4 RARE luciferase reporter, agonist, 6 h; activation: at 73.3 µM (top of the series) unless noted; further: potency means the concentration at half of the fitted maximal effect
Summary of the method: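 C3RL4 cells carrying a RARE luciferase reporter were plated overnight at 37 C, then exposed to compounds in DMSO for 6 hr at 37 C and 5% CO2. Luminescence was read 30 min after luciferase reagent addition at room temperature.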

[3] = qHTS assay to identify small molecule antagonists of the estrogen related receptor (ERR) signaling pathway from Tox21 library - cell viability counter screen (AID 1224834); further: nearly all actives have a fitted effect of over 30% in size; further: potency means the concentration at half of the fitted maximal effect
Summary of the method: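 ERR reporter cells were plated 6 h before compound addition, then exposed to test compounds in DMSO for 17.5 h at 37 C. Viability was read as CellTiter-Fluor fluorescence after a 30-minute incubation at 37 C.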

[4] = biological target: Luciferin 4-monooxygenase (Photinus pyralis) (UniProt P08659); assay: qHTS assay to identify small molecule inhibitors of firefly luciferase (AID 1224835); further: nearly all actives have a fitted effect of over 25% in size; further: potency means the concentration at half of the fitted maximal effect
Luciferin 4-monooxygenase (Photinus pyralis), sequence (P08659 whole entry, looked up): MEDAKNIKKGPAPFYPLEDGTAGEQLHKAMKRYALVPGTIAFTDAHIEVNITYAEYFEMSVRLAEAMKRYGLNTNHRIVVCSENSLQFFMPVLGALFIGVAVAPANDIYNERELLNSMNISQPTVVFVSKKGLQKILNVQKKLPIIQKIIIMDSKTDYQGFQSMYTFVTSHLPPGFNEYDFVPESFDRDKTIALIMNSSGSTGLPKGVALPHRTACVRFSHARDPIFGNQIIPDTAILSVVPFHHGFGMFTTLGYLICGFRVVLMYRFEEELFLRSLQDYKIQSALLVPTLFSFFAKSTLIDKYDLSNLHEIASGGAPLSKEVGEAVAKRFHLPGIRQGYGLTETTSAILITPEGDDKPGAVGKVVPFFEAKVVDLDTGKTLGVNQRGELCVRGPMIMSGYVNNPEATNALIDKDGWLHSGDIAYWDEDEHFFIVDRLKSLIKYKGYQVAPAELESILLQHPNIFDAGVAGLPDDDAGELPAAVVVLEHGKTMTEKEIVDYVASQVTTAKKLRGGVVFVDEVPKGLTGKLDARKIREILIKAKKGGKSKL
Summary of the method: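 Inhibition of purified Photinus luciferase is measured by luminescence. Substrate levels (D-luciferin, ATP) sit at their KM values. Each compound is tested in a concentration series.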

[5] = qHTS assay to identify small molecule antagonists of the constitutive androstane receptor (CAR) signaling pathway - cell viability counter screen (AID 1224837); further: nearly all actives have a fitted effect of over 45% in size; further: potency means the concentration at half of the fitted maximal effect
Summary of the method: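 HepG2 cells stably expressing hCAR and a CYP2B6-2.2kb reporter were plated and pre-incubated 4 hr at 37 C/5% CO2, then given compounds at 15 concentrations plus 50 nM CITCO (final). After 23 hr, viability was read by CellTiter-Fluor fluorescence.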

[6] = biological target: Nuclear receptor subfamily 1 group I member 3 (Homo sapiens) (UniProt Q14994); assay: qHTS assay to identify small molecule antagonists of the constitutive androstane receptor (CAR) signaling pathway (AID 1224838); further: nearly all actives have a fitted effect of over 40% in size; further: potency means the concentration at half of the fitted maximal effect
Nuclear receptor subfamily 1 group I member 3 (Homo sapiens), sequence (Q14994 whole entry, looked up): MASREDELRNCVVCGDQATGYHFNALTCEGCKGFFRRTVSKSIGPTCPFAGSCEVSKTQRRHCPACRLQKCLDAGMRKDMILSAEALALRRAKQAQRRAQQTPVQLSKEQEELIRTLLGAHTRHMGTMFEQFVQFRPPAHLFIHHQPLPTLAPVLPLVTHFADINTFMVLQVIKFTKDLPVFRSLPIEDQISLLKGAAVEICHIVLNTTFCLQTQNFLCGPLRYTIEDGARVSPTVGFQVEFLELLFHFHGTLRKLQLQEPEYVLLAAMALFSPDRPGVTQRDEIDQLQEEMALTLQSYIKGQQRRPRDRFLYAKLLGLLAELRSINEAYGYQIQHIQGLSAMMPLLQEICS
Summary of the method: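 HepG2 cells stably co-transfected with hCAR and a CYP2B6-2.2kb luciferase reporter were seeded 4 h before compound addition at 15 concentrations. Cells were stimulated with 50 nM CITCO (final) for 24 h at 37 C; luciferase luminescence was then read.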

[7] = biological target: Nuclear receptor subfamily 1 group I member 3 (Homo sapiens) (UniProt Q14994); assay: qHTS assay to identify small molecule agonists of the constitutive androstane receptor (CAR) signaling pathway (AID 1224839); further: nearly all actives have a fitted effect of over 15% in size; further: potency means the concentration at half of the fitted maximal effect;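 on activation: HepG2 cells stably carrying human CAR and a CYP2B6 luciferase reporter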
Summary of the method: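 Using human hepatoma HepG2 cells engineered with hCAR and a CYP2B6-2.2kb reporter, 15-concentration compound series were incubated 24 h alongside PK11195 at 0.75 uM final, with luminescence quantified afterwards.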

[8] = qHTS assay to identify small molecule antagonists of the estrogen related receptor signaling pathway with the pleiotropic PPARgamma coactivator (PGC) from Tox21 10K library - cell viability counter screen (AID 1224840; active means well fitted cell-killing curve with a large enough effect in the repeat runs, not every such curve was filed as active; further: nearly all actives have a fitted effect of over 40% in size; further: potency means the concentration at half of the fitted maximal effect)
Summary of the method: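 PGC/ERR cells were seeded at 2,000 cells/well and left 6 hours at 37 C/5% CO2 before pin-tool addition of compounds in DMSO. After 17.5 hours at 37 C, CellTiter-Fluor was added and fluorescence read 30 minutes later.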

[9] = qHTS assay to identify small molecule antagonists of the estrogen related receptor signaling pathway with the pleiotropic PPARgamma coactivator (PGC) from Tox21 10K library (AID 1224841; call rule not given here; further: actives are mostly falling curves and most rising ones were filed inactive; nearly all actives have a fitted effect of over 50% in size; further: potency means the concentration at half of the fitted maximal effect)
Summary of the method: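 PGC/ERR reporter cells were seeded at 2,000 cells/well and held 6 hours at 37 C/5% CO2 before pin-tool addition of compounds in DMSO. After 18 hours at 37 C, One-Glo was added and luminescence read after 30 minutes at room temperature.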

[10] = qHTS assay to identify small molecule agonists of the estrogen related receptor signaling pathway with the pleiotropic PPARgamma coactivator (PGC) from Tox21 10K library (AID 1224842); further: nearly all actives have a fitted effect of over 15% in size; further: potency means the concentration at half of the fitted maximal effect
Summary of the method: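 Luminescence from One-Glo (30 min, room temperature) measured after PGC/ERR cells had 18 h at 37 C with pinned compound (23 nL in DMSO). Cells had been seeded at 2,000 per well and pre-incubated 6 h.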

[11] = biological target: Thyrotropin receptor (Homo sapiens) (UniProt P16473); assay: qHTS assay to identify small molecule agonists of the thyroid stimulating hormone receptor (TSHR) signaling pathway (AID 1224843; calls by dose curve; further: nearly all actives have a fitted effect of over 45% in size; further: potency means the concentration at half of the fitted maximal effect)
Thyrotropin receptor (Homo sapiens), sequence (P16473 whole entry, looked up): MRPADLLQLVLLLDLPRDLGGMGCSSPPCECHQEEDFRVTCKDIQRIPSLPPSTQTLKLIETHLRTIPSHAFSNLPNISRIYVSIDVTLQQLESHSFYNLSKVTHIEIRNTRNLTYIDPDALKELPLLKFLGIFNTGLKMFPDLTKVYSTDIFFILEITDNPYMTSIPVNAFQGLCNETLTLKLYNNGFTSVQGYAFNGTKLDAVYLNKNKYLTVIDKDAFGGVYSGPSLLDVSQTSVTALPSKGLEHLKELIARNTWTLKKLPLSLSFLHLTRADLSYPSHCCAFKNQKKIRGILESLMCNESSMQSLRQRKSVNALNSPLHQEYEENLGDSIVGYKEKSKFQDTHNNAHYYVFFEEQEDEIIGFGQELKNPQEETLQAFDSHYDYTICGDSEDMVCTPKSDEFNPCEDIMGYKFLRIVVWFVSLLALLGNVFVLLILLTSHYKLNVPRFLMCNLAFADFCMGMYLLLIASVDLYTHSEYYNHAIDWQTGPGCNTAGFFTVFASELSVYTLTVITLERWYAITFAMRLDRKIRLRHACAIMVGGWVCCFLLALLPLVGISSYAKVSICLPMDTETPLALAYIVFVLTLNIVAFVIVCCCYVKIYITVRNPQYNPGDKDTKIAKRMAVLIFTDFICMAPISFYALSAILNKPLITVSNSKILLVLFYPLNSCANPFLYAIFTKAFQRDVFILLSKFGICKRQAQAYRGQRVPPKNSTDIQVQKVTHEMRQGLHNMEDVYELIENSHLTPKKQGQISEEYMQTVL
Summary of the method: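 Screening of the Tox21 10K collection used HEK293 cells engineered with TSHR at 800 cells per well. After a 30-min room-temperature compound exposure, HTRF cAMP reagents were added and fluorescence recorded 1 h later.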

[12] = qHTS assay to identify small molecule agonists of the hypoxia (HIF-1) signaling pathway - cell viability counter screen (AID 1224844; calls by dose curve; further: nearly all actives have a fitted effect of over 50% in size; further: potency means the concentration at half of the fitted maximal effect)
Summary of the method: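 HRE-bla ME-180 cells in medium with 0.5% dialyzed FBS were preincubated 5 hrs at 37C, exposed to compounds for 17 hrs, then viability was read as CellTiter-Glo luminescence after 30 min at room temperature, in the reporter wells.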

[13] = qHTS assay to identify small molecule antagonists of the retinoic acid receptor (RAR) signaling pathway (AID 1159552; further: nearly all actives have a fitted effect of over 50% in size; further: potency means the concentration at half of the fitted maximal effect)
Summary of the method: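 Using a RARE-driven luciferase construct in C3RL4 cells, retinol at 1 uM final provided the agonist stimulus while compounds were co-applied. After 6 hours at 37 C, luminescence was recorded to flag inhibitors of retinol signaling.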

[14] = qHTS assay to identify small molecule agonists of the constitutive androstane receptor (CAR) signaling pathway - cell viability counter screen (AID 1224836); further: nearly all actives have a fitted effect of over 45% in size; further: potency means the concentration at half of the fitted maximal effect
Summary of the method: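 Multiplexed viability check: HepG2-CYP2B6-hCAR cells, 15-point compound dosing, 0.75 uM PK11195 final, 23 h at 37 C, CellTiter-Fluor fluorescence.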

[15] = qHTS assay to identify small molecule antagonists of the estrogen related receptor (ERR) signaling pathway - cell viability counter screen (AID 1224818);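 further: viability measured after 17.5 h of compound exposure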
Summary of the method: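 ERR reporter cells plated 6 h at 37 C/5% CO2, then compounds in DMSO pin-transferred and incubated 17.5 h at 37 C. Viability read as CellTiter-Fluor fluorescence after 30 min at 37 C.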

[16] = qHTS assay to identify small molecule antagonists of the estrogen related receptor (ERR) signaling pathway (AID 1224819;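 further: luminescence from an ERR-driven luciferase reporter measured with One-Glo reagent; nearly all actives have a fitted effect of over 50% in size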)
Summary of the method: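 ERR reporter cells were plated at 2,000 cells/well and left 6 h at 37 C/5% CO2 before pin-tool transfer of compounds in DMSO. After 18 h at 37 C, One-Glo was added and luminescence was read 30 min later at room temperature.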

[17] = qHTS assay to identify small molecule agonists of the estrogen related receptor (ERR) signaling pathway (AID 1224820)
Summary of the method: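 ERR reporter cell line (from NTP), 2,000 cells/well, incubated 6 h before compound addition, then 18 h at 37 C. Luminescence measured 30 min after One-Glo reagent at room temperature.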

[18] = system: estrogen-related receptor alpha (ERRalpha) with PGC-1alpha coactivator, human; assay: qHTS assay to identify small molecule antagonists of the estrogen related receptor signaling pathway with the pleiotropic PPARgamma coactivator (PGC) (AID 1224821; calls by dose curve)
Summary of the method: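 PGC/ERR reporter cell line, plated 6 h before compound addition, then exposed 18 h at 37 °C. Luciferase activity read by luminescence 30 min after One-Glo addition; decrease indicates antagonism.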

[19] = qHTS assay to identify small molecule antagonists of the estrogen related receptor signaling pathway with the pleiotropic PPARgamma coactivator (PGC) cell viability counter screen (AID 1224822)
Summary of the method: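 PGC/ERR cells were seeded at 2,000 cells/well, rested 6 h at 37 C/5% CO2, then given compounds in DMSO by pin tool and incubated 17.5 h at 37 C. Viability came from CellTiter-Fluor fluorescence after 30 min.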

[20] = qHTS assay to identify small molecule agonists of the estrogen related receptor signaling pathway with the pleiotropic PPARgamma coactivator (PGC) (AID 1224823)
Summary of the method: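 PGC/ERR reporter cells seeded 6 h, then exposed to compounds (23 nL in DMSO) for 18 h at 37 C. One-Glo luciferase luminescence read after 30 min at room temperature.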

| Structure (SMILES) | Potency [1] | Potency [2] | Potency [3] | Potency [4] | Potency [5] | Potency [6] | Potency [7] | Potency [8] | Potency [9] | Potency [10] | Potency [11] | Potency [12] | Potency [13] | Potency [14] | outcome [15] | Potency [16] | outcome [17] | Potency [18] | Potency [19] | outcome [20] |
| --- | --- | --- | --- | --- | --- | --- | --- | --- | --- | --- | --- | --- | --- | --- | --- | --- | --- | --- | --- | --- |
| N#Cc1nn(-c2c(Cl)cc(C(F)(F)F)cc2Cl)c(N)c1S(=O)C(F)(F)F (centres undefined) | inactive | inactive | 27.5 µM (active) and 29.8 µM (active) | inactive | inactive | inactive | inactive | inactive | 7.74 µM (active) and 21.1 µM (active) | inactive | inactive | inactive |  |  |  |  |  |  |  |  |
| O=NN(c1ccccc1)c1ccccc1 | inactive | inactive | inactive | inactive | inactive |  |  | inactive |  |  | inactive | inactive | inactive |  |  |  |  |  |  |  |
| Nc1ncn[nH]1 | inactive | inactive | inactive |  | inactive | inactive | inactive | inactive |  |  | inactive | inactive | inactive | inactive |  |  |  |  |  |  |
| CCCCCCCCCCCCCl | inactive | inactive | inactive |  | inactive |  |  | inactive |  |  | inactive | inactive | inactive |  |  |  |  |  |  |  |
| CC(C)(C#N)N=NC(C)(C)C#N | inactive | inactive | inactive | inactive | inactive | inactive | inactive | inactive |  |  | inactive | inactive | inactive |  |  |  |  |  |  |  |
| Clc1ccc(C(Cl)(Cl)Cl)cc1 | inactive | inactive | inactive |  | inactive |  |  | inactive | inactive | inactive | inactive | inactive | inactive |  |  |  |  |  |  |  |
| ClC(Cl)=C(Cl)C(Cl)=C(Cl)Cl | inactive | inactive | inactive | inactive | inactive |  |  | inactive |  |  | inactive | inactive | inactive |  |  |  |  |  |  |  |
| CCC[CH2][Sn]([Cl])([Cl])[CH2]CCC | 13.9 µM (active) and 27.3 µM (active) |  | 981 nM (active) and 1.09 µM (active) |  | 874 nM (active) and 864 nM (active) | 552 nM (active) and 686 nM (active) | inactive | 492 nM (active) and 486 nM (active) | 196 nM (active) and 96.9 nM (active) | inactive |  | 624 nM (active) and 977 nM (active) | 310 nM (active) and 344 nM (active) |  |  |  |  |  |  |  |
| CCOC(=O)c1ccccc1N | inactive | inactive | inactive |  | inactive | inactive | inactive | inactive |  |  | inactive | inactive | inactive | inactive |  |  |  |  |  |  |
| CC(C)(c1ccccc1)c1ccc(O)c(C(C)(C)c2ccccc2)c1 | 54 µM (active) and 61.1 µM (active) |  | 54 µM (active) and 54.5 µM (active) | inactive |  |  | 7.7 µM (active) | 54 µM (active) and 54.5 µM (active) | 48.1 µM (active) | inactive | 54.5 µM (active) | 21.7 µM (active) and 21.9 µM (active) | 27.1 µM (active) and 27.3 µM (active) |  |  |  |  |  |  |  |
| Cc1ccc(N=CN(C)C=Nc2ccc(C)cc2C)c(C)c1 | inactive | inactive | inactive | inactive | inactive | inactive | inactive | inactive |  |  | inactive | 43.8 µM (active) and 30.9 µM (active) and inactive | inactive |  |  |  |  |  |  |  |
| CN(C)c1ccccc1 | inactive | inactive | inactive |  | inactive |  |  | inactive | inactive | inactive | inactive | inactive | inactive | inactive |  |  |  |  |  |  |
| C=CC(=O)OCC(CC)(COC(=O)C=C)COC(=O)C=C | inactive | 2.23 µM (active) | 15.8 µM (active) and 17.2 µM (active) |  | 28 µM (active) and 19.3 µM (active) | 28 µM (active) and 21.7 µM (active) | inactive | 8.87 µM (active) and 12.2 µM (active) | 17.7 µM (active) and 21.7 µM (active) | inactive | 11.2 µM (active) and 15.4 µM (active) | 20 µM (active) and 12.3 µM (active) | 8.87 µM (active) and 15.4 µM (active) | 35.3 µM (active) and 30.6 µM (active) |  |  |  |  |  |  |
| [CH3][Sn]([Cl])([Cl])[Cl] | inactive | inactive | inactive |  | inactive | inactive | inactive | inactive |  |  | inactive | inactive | inactive | inactive |  |  |  |  |  |  |
| CC1=C(C(=O)Nc2ccccc2)SCCO1 | inactive | 15.6 µM (active) | inactive | 36.2 µM (active) and 44.8 µM (active) | inactive |  |  | inactive | inactive | inactive | inactive | inactive | inactive |  |  |  |  |  |  |  |
| Cc1cccc(N=Nc2ccc(N(C)C)cc2)c1 | inactive | 69.8 nM (active) and 34.4 µM (active) | 27.3 µM (active) |  |  | inactive | 2.78 µM (active) and 3.06 µM (active) |  | inactive | 1.56 µM (active) and 2.73 µM (active) |  | inactive | inactive | 78.3 µM (active) |  |  |  |  |  |  |
| O=C1Nc2ccc(Cl)cc2C(c2ccccc2)=NC1O (centres undefined) | inactive | inactive | inactive |  | inactive | inactive | inactive | inactive | inactive | inactive | inactive | inactive | inactive | inactive |  |  |  |  |  |  |
| NC(=O)CN1CCCC1=O | inactive |  | inactive | inactive | inactive | inactive | inactive | inactive | inactive | inactive |  | inactive | inactive | inactive | inactive | inactive | inactive | inactive | inactive | inactive |
